In the supplement of paper PMC10077471:
In all, about 1,900 compounds were measured (“excess over highest single agent (ExcessHSA) synergy score, 6x6 matrix”: median about -83, lowest 2% from about -370 on). Many of the other results were omitted from the sample, so the lowest values are more common in it than they were.

System: NCI-H446
Assay: excess over highest single agent (ExcessHSA) synergy score, 6x6 matrix; higher = less synergy (more negative = stronger synergy)
Conditions: 72 h; CellTiter-Glo viability

| Structure (SMILES) | excess over highest single agent |
| --- | --- |
| Cc1cc(Nc2nc(N[C@@H](C)c3ccc(F)cc3)c(C#N)cc2F)n[nH]1 + Cc1sc2c(c1C)C(c1ccc(Cl)cc1)=N[C@@H](CC(=O)OC(C)(C)C)c1nnc(C)n1-2 [NCGC00250412-19] | -209 |
| CN1c2cc(O)c(N=NC(N)=O)cc2CC1S(=O)(=O)O (stereo not drawn) + Cc1sc2c(c1C)C(c1ccc(Cl)cc1)=N[C@@H](CC(=O)OC(C)(C)C)c1nnc(C)n1-2 [NCGC00250412-19] | -280 |
| COc1ncc(-c2ccc3nccc(-c4ccnnc4)c3c2)cc1NS(=O)(=O)c1ccc(F)cc1F + Cc1sc2c(c1C)C(c1ccc(Cl)cc1)=N[C@@H](CC(=O)OC(C)(C)C)c1nnc(C)n1-2 [NCGC00250412-19] | -259 |
| N#Cc1c(N(CC(=O)O)CC(=O)O)sc(C(=O)O)c1CC(=O)O + Cc1sc2c(c1C)C(c1ccc(Cl)cc1)=N[C@@H](CC(=O)OC(C)(C)C)c1nnc(C)n1-2 [NCGC00250412-19] | -47.5 |
| C[C@H]1[C@@H](O)O[C@@H]2O[C@@]3(C)CC[C@H]4[C@H](C)CC[C@@H]1[C@@]24OO3 + Cc1sc2c(c1C)C(c1ccc(Cl)cc1)=N[C@@H](CC(=O)OC(C)(C)C)c1nnc(C)n1-2 [NCGC00250412-19] | -199 |
| O=C(O)c1ccc(Nc2ncc3c(n2)-c2ccc(Cl)cc2C(c2c(F)cccc2F)=NC3)cc1 + Cc1sc2c(c1C)C(c1ccc(Cl)cc1)=N[C@@H](CC(=O)OC(C)(C)C)c1nnc(C)n1-2 [NCGC00250412-19] | -157 |
| CCS(=O)(=O)c1cccc(-c2cc(C(=O)NC3CCN(C)CC3)c(C)c3[nH]c4ncc(C)cc4c23)c1 + Cc1sc2c(c1C)C(c1ccc(Cl)cc1)=N[C@@H](CC(=O)OC(C)(C)C)c1nnc(C)n1-2 [NCGC00250412-19] | -197 |
| Cc1ccc(C(=O)Nc2cccc(C(F)(F)F)c2)cc1-c1ccc2nc(NCCN3CCOCC3)ncc2c1 + Cc1sc2c(c1C)C(c1ccc(Cl)cc1)=N[C@@H](CC(=O)OC(C)(C)C)c1nnc(C)n1-2 [NCGC00250412-19] | -140 |
| O=C(O)[C@]1(Cc2cccc(Nc3nccs3)n2)CC[C@@H](Oc2cccc(Cl)c2F)CC1 + Cc1sc2c(c1C)C(c1ccc(Cl)cc1)=N[C@@H](CC(=O)OC(C)(C)C)c1nnc(C)n1-2 [NCGC00250412-19] | -273 |
| C[C@@H]1[C@@H](C(=O)C[C@H]2O[C@@H]3O[C@]4(C)CC[C@@H]5[C@H](C)CC[C@@H]([C@H]2C)[C@@]35OO4)O[C@@H]2O[C@]3(C)CC[C@H]4[C@H](C)CC[C@@H]1[C@@]24OO3 + Cc1sc2c(c1C)C(c1ccc(Cl)cc1)=N[C@@H](CC(=O)OC(C)(C)C)c1nnc(C)n1-2 [NCGC00250412-19] | -355 |
| CCc1ccc(C(=O)Nc2cc(CN3CCN(C)CC3)cc(C(F)(F)F)c2)cc1C#Cc1cnc2ccnn2c1 + Cc1sc2c(c1C)C(c1ccc(Cl)cc1)=N[C@@H](CC(=O)OC(C)(C)C)c1nnc(C)n1-2 [NCGC00250412-19] | -7.02 |
| CC(C)Oc1cc(Nc2nc(N[C@@H](C)c3ccc(F)cn3)ncc2Cl)n[nH]1 + Cc1sc2c(c1C)C(c1ccc(Cl)cc1)=N[C@@H](CC(=O)OC(C)(C)C)c1nnc(C)n1-2 [NCGC00250412-19] | -396 |
| O=C(NCc1ccccc1)[C@H](Cc1ccccc1)NC(=O)[C@H]1O[C@@H]1C(=O)NCCc1ccc(O)cc1 + Cc1sc2c(c1C)C(c1ccc(Cl)cc1)=N[C@@H](CC(=O)OC(C)(C)C)c1nnc(C)n1-2 [NCGC00250412-19] | -10.6 |
| CNC(=O)c1ccc(-c2cnc3ncc(Cc4ccc5ncccc5c4)n3n2)cc1F + Cc1sc2c(c1C)C(c1ccc(Cl)cc1)=N[C@@H](CC(=O)OC(C)(C)C)c1nnc(C)n1-2 [NCGC00250412-19] | 48.7 |
| Cc1cnc(CNC(=O)c2c(=O)c3ccc(N4CCCN(C)CC4)nc3n3c2sc2ccccc23)cn1 + Cc1sc2c(c1C)C(c1ccc(Cl)cc1)=N[C@@H](CC(=O)OC(C)(C)C)c1nnc(C)n1-2 [NCGC00250412-19] | -259 |
| OC[C@@H](O)[C@@H](O)[C@@H](O)CO + Cc1sc2c(c1C)C(c1ccc(Cl)cc1)=N[C@@H](CC(=O)OC(C)(C)C)c1nnc(C)n1-2 [NCGC00250412-19] | -189 |
| O=C(CCCCCCC(=O)Nc1cccnc1)NO + Cc1sc2c(c1C)C(c1ccc(Cl)cc1)=N[C@@H](CC(=O)OC(C)(C)C)c1nnc(C)n1-2 [NCGC00250412-19] | -276 |
| Nc1ncnc2c1c(-c1cccc(OCc3ccccc3)c1)cn2C1CC(CN2CCC2)C1 (stereo not drawn) + Cc1sc2c(c1C)C(c1ccc(Cl)cc1)=N[C@@H](CC(=O)OC(C)(C)C)c1nnc(C)n1-2 [NCGC00250412-19] | -56.6 |
| CCn1c(C(=O)N(C2CC2)C2CC2)cc2c3c(ncn3C)c(Nc3cc(C)n(C)n3)nc21 + Cc1sc2c(c1C)C(c1ccc(Cl)cc1)=N[C@@H](CC(=O)OC(C)(C)C)c1nnc(C)n1-2 [NCGC00250412-19] | 76.1 |

| Structure (SMILES) | excess over highest single agent |
| --- | --- |
| Nc1ccc(C(=O)Nc2cccc(-c3nc(N4CCOCC4)c4oc5ncccc5c4n3)c2)cn1 + Cc1sc2c(c1C)C(c1ccc(Cl)cc1)=N[C@@H](CC(=O)OC(C)(C)C)c1nnc(C)n1-2 [NCGC00250412-19] | 98.4 |
| CCN1CCN(C(=O)Cc2ccc(Nc3ncc(F)c(Nc4ccc(C(=O)Nc5ccccc5Cl)cc4)n3)cc2)CC1 + Cc1sc2c(c1C)C(c1ccc(Cl)cc1)=N[C@@H](CC(=O)OC(C)(C)C)c1nnc(C)n1-2 [NCGC00250412-19] | -388 |
| C=CCON=C(C[C@H]1O[C@@H]2O[C@]3(C)CC[C@@H]4[C@H](C)CC[C@@H]([C@H]1C)[C@@]24OO3)[C@H]1O[C@@H]2O[C@]3(C)CC[C@H]4[C@H](C)CC[C@@H]([C@@H]1C)[C@@]24OO3 + Cc1sc2c(c1C)C(c1ccc(Cl)cc1)=N[C@@H](CC(=O)OC(C)(C)C)c1nnc(C)n1-2 [NCGC00250412-19] | -427 |
| Cc1ccc(NC(=O)c2ccc(CN3CCN(C)CC3)cc2)cc1Nc1nccc(-c2cccnc2)n1 + Cc1sc2c(c1C)C(c1ccc(Cl)cc1)=N[C@@H](CC(=O)OC(C)(C)C)c1nnc(C)n1-2 [NCGC00250412-19] | -176 |
| OC[C@H]1OC(O)C[C@@H](O)[C@@H]1O (stereo partly drawn) + Cc1sc2c(c1C)C(c1ccc(Cl)cc1)=N[C@@H](CC(=O)OC(C)(C)C)c1nnc(C)n1-2 [NCGC00250412-19] | -201 |
| Cc1ccccc1-n1c(Cn2nc(-c3cccc(O)c3)c3c(N)ncnc32)nc2cccc(C)c2c1=O + Cc1sc2c(c1C)C(c1ccc(Cl)cc1)=N[C@@H](CC(=O)OC(C)(C)C)c1nnc(C)n1-2 [NCGC00250412-19] | -224 |
| CCOC(=O)C1=C(O)C(=O)N(Cc2ccccc2)C1 + Cc1sc2c(c1C)C(c1ccc(Cl)cc1)=N[C@@H](CC(=O)OC(C)(C)C)c1nnc(C)n1-2 [NCGC00250412-19] | -90.7 |
| C#CCN(C)CC1=Cc2ccccc2Oc2ccccc21 + Cc1sc2c(c1C)C(c1ccc(Cl)cc1)=N[C@@H](CC(=O)OC(C)(C)C)c1nnc(C)n1-2 [NCGC00250412-19] | -204 |
| c1cncc(CN2CCC(n3ncc4c(N5CCOCC5)nc(-c5ccc6[nH]ccc6c5)nc43)CC2)c1 + Cc1sc2c(c1C)C(c1ccc(Cl)cc1)=N[C@@H](CC(=O)OC(C)(C)C)c1nnc(C)n1-2 [NCGC00250412-19] | -140 |
| Oc1cccc(-c2nc(N3CCOCC3)c3oc4ncccc4c3n2)c1 + Cc1sc2c(c1C)C(c1ccc(Cl)cc1)=N[C@@H](CC(=O)OC(C)(C)C)c1nnc(C)n1-2 [NCGC00250412-19] | -410 |
| O=C(O)C(=O)Nc1cccc(-c2nnn[nH]2)c1 + Cc1sc2c(c1C)C(c1ccc(Cl)cc1)=N[C@@H](CC(=O)OC(C)(C)C)c1nnc(C)n1-2 [NCGC00250412-19] | 42.8 |
| Cc1cn2cc(C(=O)N(C)CCO)cc(N[C@@H]3CCOc4cccc(C)c43)c2n1 + Cc1sc2c(c1C)C(c1ccc(Cl)cc1)=N[C@@H](CC(=O)OC(C)(C)C)c1nnc(C)n1-2 [NCGC00250412-19] | 64.1 |
| Cc1ccccn1.N.[Cl-].[Cl-].[Pt+2] + Cc1sc2c(c1C)C(c1ccc(Cl)cc1)=N[C@@H](CC(=O)OC(C)(C)C)c1nnc(C)n1-2 [NCGC00250412-19] | 123 |
| O=C(O)c1nc(=O)[nH]c(=O)[nH]1 + Cc1sc2c(c1C)C(c1ccc(Cl)cc1)=N[C@@H](CC(=O)OC(C)(C)C)c1nnc(C)n1-2 [NCGC00250412-19] | -48.1 |
| Cn1cnc(=N)c2[nH]cnc21 + Cc1sc2c(c1C)C(c1ccc(Cl)cc1)=N[C@@H](CC(=O)OC(C)(C)C)c1nnc(C)n1-2 [NCGC00250412-19] | -164 |
| CNC(=O)N1N=C(c2ccc(N)cc2)c2cc3c(cc2CC1C)OCO3 (stereo not drawn) + Cc1sc2c(c1C)C(c1ccc(Cl)cc1)=N[C@@H](CC(=O)OC(C)(C)C)c1nnc(C)n1-2 [NCGC00250412-19] | -19.1 |
| CCn1c(-c2nonc2N)nc2cncc(CNC3CCNCC3)c21 + Cc1sc2c(c1C)C(c1ccc(Cl)cc1)=N[C@@H](CC(=O)OC(C)(C)C)c1nnc(C)n1-2 [NCGC00250412-19] | 51.1 |
| Cc1cc(Nc2nc(N[C@@H](C)c3ncc(F)cn3)ncc2Cl)[nH]n1 + Cc1sc2c(c1C)C(c1ccc(Cl)cc1)=N[C@@H](CC(=O)OC(C)(C)C)c1nnc(C)n1-2 [NCGC00250412-19] | -46 |
| N#C/C(=C(/N)Sc1ccc(N)cc1)c1ccccc1C(F)(F)F + Cc1sc2c(c1C)C(c1ccc(Cl)cc1)=N[C@@H](CC(=O)OC(C)(C)C)c1nnc(C)n1-2 [NCGC00250412-19] | -146 |
